# AmpC no deterg – qHTS Inhibitors of AmpC Beta-Lactamase (assay without detergent); AmpC nitrocefin hydrolysis, absorbance 480 nm, 0.0001% Triton; Potency, µM (highest dose often 57.1 µM), for inactives: at the highest dose activity change, negative = inhibition, usual class: inhibitors; hit rate 0.52% among 330,000; AID 485341, 2010;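 further: plate controls were no compound for no effect and no enzyme for full effect; nearly all actives have a fitted effect of over 20% in size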
# Target sequence (P00811 whole entry, looked up): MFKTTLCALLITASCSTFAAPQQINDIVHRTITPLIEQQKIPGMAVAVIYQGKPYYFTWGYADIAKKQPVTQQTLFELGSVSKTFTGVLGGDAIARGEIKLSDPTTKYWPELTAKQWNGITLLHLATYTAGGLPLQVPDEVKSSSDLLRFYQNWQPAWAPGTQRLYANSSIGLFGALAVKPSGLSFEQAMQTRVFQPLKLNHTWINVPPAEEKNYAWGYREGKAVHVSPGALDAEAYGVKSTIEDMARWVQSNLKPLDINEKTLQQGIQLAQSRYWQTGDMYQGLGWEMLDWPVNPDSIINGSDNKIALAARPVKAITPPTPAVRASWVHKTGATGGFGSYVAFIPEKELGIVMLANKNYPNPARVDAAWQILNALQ
#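 20 mM phosphate pH 7.0 + 0.01% (detergent screen) or 0.0001% Triton X-100; 5.3 nM AmpC reagent; cpd preinc 15 min RT; nitrocefin (800 uM stock) to start; A480 q20 s × 4 min; Activity was normalised to no-enzyme and no-compound control wells.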
# AmpC inh detg – qHTS Inhibitors of AmpC Beta-Lactamase (assay with detergent); AmpC hydrolysis of nitrocefin, absorbance 480 nm, 0.01% Triton; Potency, µM (titrated, usually from 114 µM), for inactives: top-dose activity change, negative = inhibition, hits mostly inhibitors; hit rate 0.041% among 370,000; AID 485294, 2010;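 further: 0% = no-compound wells and -100% = no-enzyme wells; nearly all actives have a fitted effect of over 25% in size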
#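 AmpC (5.3 nM in the dispensed reagent) in 20 mM phosphate pH 7.0 with 0.01% (detergent screen) or 0.0001% Triton X-100 was preincubated with compounds for 15 min at room temperature. Nitrocefin was then added from an 800 uM solution, and hydrolysis was followed at 480 nm.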
# LmPK inhibitor – qHTS Assay for Inhibitors of Leishmania Mexicana Pyruvate Kinase (LmPK). Potency, µM (top dose mostly 57.5 µM), for the others: at the highest dose activity change, negative = inhibition, most hits filed as inhibitors. hit rate 0.37% among 290,000. purified LmPK, Kinase-Glo ATP luminescence, 1 h. Q27686. AID 1721, 2009
#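 Pyruvate kinase activity monitored as ATP production (luciferase luminescence). Conditions: 0.1 nM enzyme, 0.5 mM PEP, 0.1 mM ADP, 1 h, RT; normalized against uninhibited and no-enzyme wells.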
# AMA1 RON2 block – qHTS for Inhibitors of AMA1-RON; Towards Development of Antimalarial Drug Lead: Primary Screen; AlphaScreen AMA1-biotinylated RON2 peptide binding; hit rate 0.2% among 360,000; Plasmodium falciparum AMA1 (3D7) - RON2 peptide interaction; Potency, µM (doses to about 58.2 µM), for inactives: at the highest dose activity change, negative = inhibition, most hits filed as inhibitors; AID 720542, 2013;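 further: 0% = vehicle wells and -100% = peptide control; nearly all actives have a fitted effect of over 45% in size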
#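 AMA1 (3D7) with his tag at 25 nM final met compounds first, then biotinylated RON2 peptide at 25 nM; detection used donor plus acceptor beads, 10 µg/mL apiece, read by AlphaScreen after 30 min at room temperature.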
# FBPA Giardia inh – qHTS Assay for Inhibitors of Fructose-1,6-bisphosphate Aldolase from Giardia Lamblia; A8B2U2; purified Giardia FBPA; Potency, µM (titrated, usually from 59.6 µM), for inactives: at the highest dose activity, negative = inhibition, usual class: inhibitors; hit rate 0.71% among 290,000; further: nearly all actives have a fitted effect of over 55% in size
# Target sequence (A8B2U2 whole entry, looked up): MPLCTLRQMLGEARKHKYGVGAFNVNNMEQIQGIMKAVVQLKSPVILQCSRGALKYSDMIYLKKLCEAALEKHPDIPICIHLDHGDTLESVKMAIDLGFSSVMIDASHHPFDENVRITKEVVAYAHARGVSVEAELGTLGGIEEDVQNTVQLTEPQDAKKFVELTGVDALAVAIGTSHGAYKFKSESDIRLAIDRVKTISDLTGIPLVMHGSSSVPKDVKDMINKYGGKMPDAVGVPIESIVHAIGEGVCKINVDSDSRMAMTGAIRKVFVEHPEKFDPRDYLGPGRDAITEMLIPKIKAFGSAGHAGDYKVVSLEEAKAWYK
#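 40 nM FBPA preincubated 10 min at RT with compound (up to 57.5 uM final), then substrate plus GAPDH/TPI/NAD/arsenate coupling and diaphorase/resazurin added. Fluorescence read after 20 min at RT, 525/598 nm.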
# * marks the source's active call; other numbers are inactive results; ? = inconclusive; . = not tested or not shown; ! = repeats disagree; [ ] = dose if it differs, or a comment. This is a sample that favours compounds with a hit; in the whole collection about 1.3% have one here. The call rests on the fitted dose curve; in most records, active means well fitted curve in the direction sought with a large enough effect; inconclusive means small, poorly fitted or top-dose-only effect, or another doubt; inactive means no such curve, though single readings can be large; an effect the other way counts as inactive or inconclusive. Unless noted, on the % scale 0 is the no-effect control and ±100 the full control effect; potency means the concentration at half of the fitted maximal effect.
SMILES,AmpC no deterg,AmpC inh detg,LmPK inhibitor,AMA1 RON2 block,FBPA Giardia inh
CCCCN=C1NN=C(c2cccc([N+](=O)[O-])c2)CS1,-32%[11.4 µM],-12%,0%,35%,-4%
Nc1ccc(N2CCCCC2)c2nonc12,-41%,-5%,-8%,2%,2µM*
COC(=O)Cn1c(C(O)c2ccccc2)nc2ccccc21 (configuration not stated),-9%,-5%,3%,10%,-10%
O=C(NCc1ccc(F)cc1F)[C@@H]1CCCN1C(=O)[C@@H]1CCCN1C(=O)c1cccc2ccccc12,.,.,.,3%,.
Fc1cccc(Cl)c1/C=N/Nc1ccccn1,-17%[11.4 µM],?,-2%,21%,4%
COc1ccc(OC)c(CCNC(=O)c2csc3c2CCCCC3)c1,.,13%,.,.,.
O=C(N[C@@H](Cc1ccccc1)C(=O)Nc1ccc(F)cc1)C1CCNCC1,-2%,0%,0%,5%,.
Cc1c2cnn(CC(=O)NC(C)C)c(=O)c2c(C)n1Cc1cccc(Cl)c1,.,2%,.,.,.
CCOC(=O)c1c(C)oc2c1c(C=NCCO)c(O)c1ccccc12,244%,0%,-6%,77%,2µM*
Cc1ccccc1S(=O)(=O)N(C)C[C@@H]1OCc2ccccc2-c2c(n(C)c3ccccc23)C(=O)N([C@H](C)CO)C[C@@H]1C,.,.,.,-14%,.
CN(C)c1ccc(NC(=O)Nc2ccc3c(c2)c(=O)n(C)n3-c2ccccc2)cc1,.,.,.,20µM*,.
Cc1ccc2nc(NC(=O)Cn3cc4c(n3)CCCCC4)sc2c1,2.8µM*,?,-12%,22%,?
CCCc1nc(SCc2cccnc2)c2c(=O)n(C)c(=O)n(C)c2n1,40µM*,0%,-1%,-1%,8%
Cc1[nH][nH]c(=O)c1C(c1ccc(-c2ccc(C(=O)O)cc2)o1)c1c(C)[nH][nH]c1=O,-7%,-4%,-17%,4%,5.6µM*
CC(C)[C@@H](CO)NC(=O)c1ccc2c3n(nc2c1)-c1ccccc1CO3,-5%,3%,14µM*,10%,-2%
CC(=O)c1nn(-c2cccc(C)c2)cc1C(=O)c1cccc(Br)c1,.,.,.,-3%,.
O=C(/C=C/c1ccccc1)CCN1CCCCC1,.,.,.,-4%,.
CCN(CC)S(=O)(=O)c1cc(NC(=O)COC(=O)C2CCC2)ccc1C,-15%,4%,.,0%,.
CC(=Nc1ccccc1O)c1sc2ccccc2c1O,7.1µM*,-5%,4%,65%,-12%
NC(=O)C1(N2CCCCC2)CCN(C(=S)Nc2ccccc2)CC1,-44%,-9%,-6%,4%,2%
COC(=O)CS(=O)(=O)c1ccc2c(c1)CC(=O)N2,0.14µM*,2%,-5%,8%,-1%
O=C(c1ccc2c(c1)N(Cc1cccc(Cl)c1)C(=O)c1ccccc1S2)N1CCOCC1,.,6%,.,.,.
COc1cccc2nc3cc(C)c(C)cc3nc12,34%,6%,13µM*,-6%,?
Cc1onc(-c2c(Cl)cccc2Cl)c1C(=O)N[C@@H]1C(=O)N2[C@@H]1SC(C)(C)[C@@H]2C(=O)O,0.1µM*!,0.045µM*,-2%,11%,-12%
CC(=O)Nc1ccc(C23CC4CC(CC(C4)C2)C3)cc1,62%,-1%,3%,-7%,-2%
SMILES,AmpC no deterg,AmpC inh detg,LmPK inhibitor,AMA1 RON2 block,FBPA Giardia inh
COc1cc2c(C#N)c(N3CCCCC3)nc(N)c2c(N)n1,-25%,?,-7%,40%,2.2µM*
CCN1CCN(CCCNC(=O)c2ccc3c(c2)NC(=O)c2ccccc2S3)CC1,4µM*,1%,2%,8%,3%
N/C(=N\OC(=O)c1ccco1)c1ccccn1,-9%,3%,13µM*,70%,-4%
c1ccc(CCNc2ccnc3cc4ccccc4cc23)cc1,18µM*,-5%,4%,-1%,?
CN(C)C(=O)CN(c1ccc(F)c(Cl)c1)S(C)(=O)=O,-4%,-2%,2%,4%,-3%
Cc1ccccc1-n1c(-c2csc3ccccc23)n[nH]c1=S,-48%,?,14µM*,25%,7%
Cc1ccccc1NS(=O)(=O)c1ccc2[nH]cc(C(=O)NCCc3ccccc3)c(=O)c2c1,-21%,?,.,.,.
Nc1nc(-c2ccccc2)c(N=Nc2cccc3ccccc23)s1,-22%,-3%,-18%,16µM*,-8%
CC(=O)N1/C(=C/c2ccc(N(C)C)cc2)C(=O)c2ccccc21,-8%,-14%,-9%,28µM*,-10%
COc1ccc(NS(=O)(=O)c2ccc(-c3n[nH]c(=S)n3Cc3ccccc3)cc2)cc1,7.9µM*,3%,?,93%,17%
O=C(N=Nc1c(O)[nH]c2ccccc12)c1ccco1,-16%,8%,25µM*,-5%,-21%
CCCCSc1nc2c(cnn2-c2ccc(F)cc2)c(=O)[nH]1,40µM*,?,7%,-7%,-11%
N#CCC(=O)Nc1ccc(C(=O)NCCC(c2ccccc2)c2ccccc2)cc1,7.9µM*,-3%,2%,5%,-1%
O=C1C(=O)c2ccccc2C(O)=C1CCCCl,-17%,-5%,-2%,-3%,3.5µM*
CC(=O)c1cc(-c2ccccc2)n(CC(=O)Nc2ccc(C)c(C)c2)c1C,11µM*,2%,-1%,1%[11.6 µM],1%
CCCn1c(/C=C/c2ccccc2)nc2ccccc21,-38%,0%,?,41%,-19%
O=C(NCc1ccc(F)cc1)c1cc(C2CCCN(C(=O)c3ccc4c(c3)CCO4)C2)on1 (configuration not stated),.,.,.,-10%,.
O=C(/C(=N\Nc1ccccc1)Sc1nnnn1-c1ccccc1)c1ccccc1,1.1µM*,?,1%,-15%,-2%
COc1ccc(N2CC(C(=O)Nc3nnc(SCC(=O)NCC4CCCO4)s3)CC2=O)cc1 (configuration not stated),.,.,.,18%,.
CCOc1ccccc1C(=O)NCC(=O)N1CCN(Cc2ccc3c(c2)OCO3)CC1,88%,-1%,.,8%,.
COc1ccc(CNC(=O)CNC(c2ccccc2)c2ccccc2)cc1OC,88%,7%,-6%,0%,4%
CCSc1nnc2n1C(C)(C)Cc1ccccc1-2,-1%,0%,-9%,4%,-6%
N/C(Cc1ccc(Cl)cc1Cl)=N\OC(=O)c1cccs1,0.32µM*,4%,4%,-1%,-2%

# Screening data deposited in PubChem BioAssay by National Center for Advancing Translational Sciences (NCATS).
